Screen size: about 69,000 compounds; about 8,600 (12%) showed an effect of 50% or more. The list comes from a sample in which strong results are over-represented; it also holds similar structures and randomly drawn compounds.
system: Plasmodium berghei; test: Screen against P. berghei liver stage (PbLuc), transformed with Luciferase, at 10uM; type: functional, HepG2; details: tested at 10 uM

Q: `CCn1nc(C)c(CNC(=O)c2nnc3ccc(OC)cc3n2)c1C` was tested. Which INHIBITION did it give?
A: 41.6%

Q: With `Cc1cccc(NC(=O)c2[nH]nc(C(C)C)c2Br)n1` as the compound, how does the INHIBITION read?
A: 65%

Q: Which INHIBITION does the source give for `CCO[C@@H]1CO[C@@]2(CCCN(S(=O)(=O)c3ccccc3)C2)C1` here?
A: 64.9%

Q: With `Cc1cccc(C)c1NC(=O)c1cc(S(N)(=O)=O)c(C)o1` as the compound, how does the INHIBITION read?
A: 52.7%

Q: `Cc1nc(CN(C)C2CCCN(c3cccnn3)C2)nc2ccccc12` (stereo not given) was tested. Which INHIBITION did it give?
A: 47%

Q: `CC(Nc1ncnc2c1CCNC2)c1ccc(C(C)(C)C)cc1` (stereo not given) was tested. Which INHIBITION did it give?
A: 65%

Q: Which INHIBITION does the source give for `COCCN1C(=O)CO[C@H]2CN(Cc3cccc(OC)c3F)C[C@@H]21` here?
A: 27.8%

Q: How did the INHIBITION turn out when `CN(C)Cc1nn(C)c2c1CCN(C(=O)CC1CC1)C2` was run?
A: -4.99%

Q: With `CNC(=O)c1ccc(C2CN(C(=O)c3scnc3C)CCO2)nc1` (stereo not given) as the compound, how does the INHIBITION read?
A: -5.71%

Q: `CNC(=O)COC1COC2(CCN(Cc3cccnc3OC)CC2)C1` (stereo not given) was tested. Which INHIBITION did it give?
A: 40.5%

Q: How did the INHIBITION turn out when `CN(CCO)Cc1nnc(C2CCN(C(=O)C3CCOCC3)CC2)n1C` was run?
A: 39.1%

Q: With `NCC1CCC(c2c(C(N)=O)sc3ccccc23)CC1` (stereo not given) as the compound, how does the INHIBITION read?
A: 14.6%

Q: `COc1cc(F)ccc1-c1cc(N)ccn1` was tested. Which INHIBITION did it give?
A: 49.6%

Q: With `CN1CCN(C(=O)c2cnc3c(cnn3C3CCCC3)c2)CC1` as the compound, how does the INHIBITION read?
A: 24.8%

Q: For `O=S(=O)(c1c(N2CCCC2)ccc2nonc12)N1CCCC1`, which INHIBITION is on record?
A: 17.7%

Q: `Cc1oc(-c2ccsc2)nc1CC(=O)NCC(=O)Nc1cn[nH]c1` was tested. Which INHIBITION did it give?
A: 33%

Q: How did the INHIBITION turn out when `NC(=O)c1cnc2n1CCN(C(=O)c1ccc(Cn3cccc3)cc1)C2` was run?
A: 15.5%

Q: How did the INHIBITION turn out when `Cc1cnc(CCN(C)C(=O)c2cccc(C)c2O)s1` was run?
A: 58.8%

Q: `CCCn1ccnc1-c1cccc(NC2CCOC2)c1` (stereo not given) was tested. Which INHIBITION did it give?
A: 33.4%

Q: With `Cc1c(C)c2c(c(C)c1O)CC[C@](C)(C(=O)O)O2` [(R)-TROLOX] as the compound, how does the INHIBITION read?
A: -10.3%

Q: Which INHIBITION does the source give for `COc1ccc(CN2C[C@H](OCC3CCOCC3)[C@H]3COC[C@H]32)cc1` here?
A: 41.8%

Q: How did the INHIBITION turn out when `Cc1cc(C)n(CC2CN(c3cnc4ccccc4n3)CCO2)n1` (stereo not given) was run?
A: 29.7%

Q: Which INHIBITION does the source give for `CC(=O)Nc1nc(C(=O)NC(C)c2ccc(F)cc2)cs1` (stereo not given) here?
A: -45.2%

Q: For `CC(C)NC(=O)N1CCc2nc(C(=O)NCc3ccccc3)sc2CC1`, which INHIBITION is on record?
A: 34.1%

Q: How did the INHIBITION turn out when `CC(C)C[C@H](N)C(=O)N1CCSc2ccccc2C1` was run?
A: 81.6%

Q: Which INHIBITION does the source give for `Cc1ccsc1CN1CCn2c(COc3cccnc3)cnc2C1C` (stereo not given) here?
A: 65.7%

Q: How did the INHIBITION turn out when `O=C(O)c1ccnc(SCc2ccccc2)c1` was run?
A: 13.5%

Q: Which INHIBITION does the source give for `COC(=O)c1cccc(C(=O)N2CCCC(n3cncn3)C2)c1` (stereo not given) here?
A: 15.5%

Q: For `C/C=C(\C)CN1C[C@H](NC(=O)CN2CCCC2=O)[C@@H](c2ccc(C)o2)C1`, which INHIBITION is on record?
A: 18.3%

Q: With `Cc1nc2cc(O)nn2c(C)c1CCC(=O)N(C)Cc1cscn1` as the compound, how does the INHIBITION read?
A: -16.6%

Q: For `COc1c(C)cnc(CN(C)C(=O)c2ccccc2O)c1C`, which INHIBITION is on record?
A: 26.3%

Q: For `CCOCc1ncn2c1CN(C(=O)Nc1ccc(CC)cc1)CC2`, which INHIBITION is on record?
A: -9.26%

Q: With `Clc1ccc(COCC2CCN(Cc3ccccn3)CC2)cc1` as the compound, how does the INHIBITION read?
A: 62.3%

Q: How did the INHIBITION turn out when `Cn1ncc2c(NCCCOc3cccnc3)nc(C3CCCC3)nc21` was run?
A: 44.8%

Q: For `COc1ccc(CNC(C)c2cnc3cc(C)nn3c2C)cc1` (stereo not given), which INHIBITION is on record?
A: 28.4%

Q: With `COc1cc2c(cc1CNCc1cccnc1-n1cccn1)OC(C)C2` (stereo not given) as the compound, how does the INHIBITION read?
A: 68.9%

Q: With `Cc1cc(C)n(-c2cncc(NCCNC(=O)C3CCCC3)n2)n1` as the compound, how does the INHIBITION read?
A: 45.2%

Q: For `O=C(C1CC1)N1CCOC2(CCNCC2)C1`, which INHIBITION is on record?
A: 36.7%

Q: How did the INHIBITION turn out when `CCCc1cc(C(=O)N(Cc2cccnc2)Cc2cccnc2)[nH]n1` was run?
A: 6.28%

Q: For `O=C(N1CCOCC1)N1CCN(CC(O)c2ccc(F)cc2)CC1` (stereo not given), which INHIBITION is on record?
A: -11.4%

Q: How did the INHIBITION turn out when `O=C(c1cocn1)N1C[C@@H]2CN(CC3CC3)CCO[C@@H]2C1` was run?
A: 6.83%

Q: Which INHIBITION does the source give for `CS(=O)(=O)NCCC1CCCCN1C(=O)NCCc1ccccc1` (stereo not given) here?
A: 28.3%

Q: With `Cc1ccc(CCc2nc(C3CCOC3)no2)o1` (stereo not given) as the compound, how does the INHIBITION read?
A: 29%

Q: Which INHIBITION does the source give for `COc1ccc2[nH]cc(C(=O)CNc3nccs3)c2c1` here?
A: 12.8%

Q: For `N#Cc1cccc(CN(CC(=O)N2CCCC2)CC2CCCO2)c1` (stereo not given), which INHIBITION is on record?
A: -4.91%

Q: With `CS(=O)(=O)NCCN1CCSCC1c1ccc(Cl)cc1` (stereo not given) as the compound, how does the INHIBITION read?
A: -3.39%

Q: For `O=C(c1ccco1)N1C[C@H]2CCCN(Cc3ccoc3)[C@H]2C1`, which INHIBITION is on record?
A: 44.3%

Q: `CC[C@@H]1N(Cc2ccncc2)CCC[C@]12CCC(=O)N2CCOC` was tested. Which INHIBITION did it give?
A: 25.3%

Q: `Cc1nnc(SCc2cccc(F)c2)n1CC(N)=O` was tested. Which INHIBITION did it give?
A: 20.9%

Q: Which INHIBITION does the source give for `Cc1nn(C)c(C)c1NC(=O)CCn1ncc2ccccc21` here?
A: 35.8%

Q: For `CCN(CC)C(CNCc1ccc(OC)c(F)c1)c1ccco1` (stereo not given), which INHIBITION is on record?
A: -75%

Q: With `O=C(Nc1ccc(-n2cccn2)cc1)N1CCOCC(O)C1` (stereo not given) as the compound, how does the INHIBITION read?
A: 53.6%

Q: How did the INHIBITION turn out when `COCc1nn(C(C)C)c2c1CCN(Cc1ccsc1)C2` was run?
A: -21.1%

Q: For `Cc1ccc(C(=O)NCCN2CCOCC2)c(=O)[nH]1`, which INHIBITION is on record?
A: -14.1%

Q: How did the INHIBITION turn out when `COc1ccc(NC2CCc3c2[nH]c(=O)n(C2CCCCC2)c3=O)cc1` (stereo not given) was run?
A: 78.4%
